Pf growth 48h = P. falciparum growth inhibition at 48 hours (one generation) | P. falciparum luciferase growth in erythrocytes, 48 h | Potency, µM (series often up to 28.7 µM), for the others: top-dose activity change, negative = inhibition, hits mostly inhibitors | 5.9% of 310,000 active; note: potency is the fitted concentration of half-maximal effect; % is set by controls: 0 for no effect and ±100 for the full control effect
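Compounds are pin-transferred into medium, infected erythrocytes (2% hematocrit, 0.1% parasitemia final) are added, and plates sit one parasite generation at 37 C in 5% CO2. Detection reagent is then added and luminescence measured.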
Lassa entry inh = inhibitors of Lassa virus binding or cell entry; Lassa virus pseudotype entry inhibition, cell reporter; AID 540256; 1.2% of 300,000 active; Potency, µM (series often up to 37.9 µM), for the others: top-dose activity change, negative = inhibition, actives largely listed as inhibitors; calls by dose curve; tested in HEK293 cells; note: potency is the fitted concentration of half-maximal effect; % is set by controls: 0 for no effect and ±100 for the full control effect; nearly all actives have a fitted effect of over 50% in size
Shiga inhibitor = blocks Shiga toxin action in Vero cells. 9.2% of 290,000 active. inhibition, % at 38.7 µM. Vero cells, Shiga toxin protein synthesis inhibition reporter; in the data active = inhibition mostly above about 28%, no sharp cut-off; inactive = mostly below about 43%; note: 0% is about no effect
Marburg entry inh = Marburg virus entry inhibition; Marburg virus pseudotyped entry inhibition, cell reporter; Potency, µM (top dose mostly 37.8 µM), inactives show top-dose activity change, negative = inhibition, most hits filed as inhibitors; 1.8% of 300,000 active; AID 540276; calls by dose curve; tested in HEK293 cells; note: potency is the fitted concentration of half-maximal effect; % is set by controls: 0 for no effect and ±100 for the full control effect
Pf growth 96h = inhibits malaria parasite growth, 96 h; 6.9% of 320,000 active; AID 504834; Potency, µM (highest dose often 28.7 µM), without a hit: at the highest dose activity change, negative = inhibition, actives largely listed as inhibitors; P. falciparum luciferase reporter growth, 96 h; note: potency is the fitted concentration of half-maximal effect; % is set by controls: 0 for no effect and ±100 for the full control effect
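Compounds incubated with erythrocytes infected by luciferase-expressing P. falciparum (2% hematocrit, 0.05% parasitemia final) for 96 hours, 37 C in 5% CO2. Growth inhibition scored as decreased luciferase luminescence.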
Cycloheximide cs = counter-screen hit for Shiga toxin inhibitors, cycloheximide; cell reporter, cycloheximide protein synthesis inhibition counterscreen; max response, %; 12% of 300,000 active; in the data active = max response mostly above about 13%, no sharp cut-off; inactive = mostly below about 14%; note: read at 38.3 µM for the half of the compounds with a filed dose; 0% is about no effect
Numbers without * were called inactive; i = inactive; ? = inconclusive; / = no result shown; [ ] = remark or other dose. Only some compounds are listed: those with a hit (about 19% of all), similar ones and a draw of the others. Unless noted, calls come from the whole dose curve; as a rule, active = well fitted inhibition curve with a large enough effect; inconclusive = small, poorly fitted or top-dose-only effect, or another doubt; inactive = no such curve, though single readings can be large or run the other way.

SMILES	Pf growth 48h	Lassa entry inh	Shiga inhibitor	Marburg entry inh	Pf growth 96h	Cycloheximide cs
CN1CCN(Cc2nc3ccccc3c(=O)n2Cc2nc(-c3ccccc3F)cs2)CC1	?	-19.9%	4.4	?	?	12.0
O=C(NN=C1CCCC1)c1ccc(O)cc1O	-10.1%	/	124.4*	/	13.1µM*	37.7*
CC(C)(C)c1ccc(C(=O)NN=C2CCCC2)cc1	-20.2%	-8.1%	13.2	-1.1%	9.9%	8.7
CCn1cc(C(=O)NN)c(=O)c2cc(F)c(N3CCN(C)CC3)cc21	?	/	-6.7	/	11.7µM*	-1.5
CCCCn1c(N)c(N(CC(C)C)C(=O)C2CCN(S(=O)(=O)c3ccc(C)cc3C)CC2)c(=O)[nH]c1=O	13.1µM*	29.4%[46.1 µM]	/	?	?	/
CC(C)c1ccc(NC(=O)CSc2n[nH]c(=O)n2-c2cccnc2)cc1	-3.3%	3.8%[46.1 µM]	-11.0	0.0%[46.1 µM]	13.1µM*	-1.9
CC(C)(C)C(=O)COC(=O)c1c2c(nc3ccccc13)CCC2	-2.3%	-23.7%	-16.4	-4.2%[46.1 µM]	-17.1%	6.0
O=C(COC(=O)C(O)c1ccccc1)c1ccc2c(c1)OCCO2 (centres undefined)	20.1%	13.4%	102.7*	4.4%	21.9%	32.0*
CCCCn1c(N)c(N(CC(C)C)C(=O)C2CCN(S(=O)(=O)c3ccc(C)c(C)c3)CC2)c(=O)[nH]c1=O	2.62µM*	-16.1%[46.1 µM]	-12.3	-24.6%[46.1 µM]	2.33µM*	-1.5
COc1ccc2c(c1)C1(Nc3ccccc3-c3nc4ccccc4n31)C(=O)N2 (centres undefined)	0.415µM*	9.1%	-18.2	-14.3%	/	-2.7
O=C(Cn1cnc2ccccc2c1=O)OCC(=O)c1ccc2c(c1)OCCO2	/	7.9%	-19.3	4.9%	-26.5%	1.7
Cc1ccc(S(=O)(=O)NCC(c2cccnc2)N2CCOCC2)cc1 (centres undefined)	13.9%	/	-10.6	/	-0.9%	-4.1
COc1ccc(NC(=O)NNS(=O)(=O)c2ccc(OC)c(OC)c2)c(OC)c1	34.4%	-17.8%	6.6	-8.8%	-25.7%	-0.4
CC(C)(C)c1ccc(C(=O)NNc2cc(N3CCCCC3)nc(N3CCCCC3)n2)cc1	2.62µM*	-15.3%	16.2	?	?	-2.0
CCN1CCN(c2cc3c(cc2F)c(=O)c(C(=O)O)cn3C2CC2)CC1	?	0.7%	-8.4	?	8.28µM*	-2.9
Cc1ccc(Nc2nc(N)nc(CN3CCN(Cc4ccc5c(c4)OCO5)CC3)n2)c(C)c1	11.7µM*	10.7%	-5.1	-2.0%	?	7.5
CN1CCN(Cc2nc3ccccc3c(=O)n2Cc2nc(-c3cccc([N+](=O)[O-])c3)cs2)CC1	?	?	-6.5	?	2.33µM*	15.2
CN(C)S(=O)(=O)c1ccc(Cl)c(NC(=O)CSc2nc3ccccc3c(=O)n2CCCN2CCOCC2)c1	?	-11.4%	7.0	-41.2%	10.4µM*	-5.2
CS(=O)(=O)c1cccc(C(=O)OCC(=O)c2ccc3c(c2)OCCO3)c1	5.9%	-4.6%[46.1 µM]	/	-18.2%	-3.7%	/
Oc1ccc(N=Nc2ccccc2)cc1	115.0%	/	72.9*	/	121.5%	35.8*
Cc1cc(C(=O)CSc2nnc(N)s2)c(C)n1C1CC1	43.8%	-19.5%	/	11.4%[46.1 µM]	22.6%	/
CCCCNC(=O)c1cn(CC)c2cc(N3CCN(C)CC3)c(F)cc2c1=O	?	/	15.3	/	?	0.4
CC(=O)Nc1ccc(S(=O)(=O)N(C)c2ccc(O)cc2)cc1	-2.3%	?	-4.1	1.3%	24.7%	4.5
CCCCCC(=O)c1ccc(O)cc1O	6.7%	28.1%[46.1 µM]	49.4*	?	17.8%	32.1*
CCCc1cc(=O)oc2cc(OC(C)C(=O)NCc3ccccn3)c(Cl)cc12 (centres undefined)	-7.8%	/	10.2	/	10.4µM*	-11.8
SMILES	Pf growth 48h	Lassa entry inh	Shiga inhibitor	Marburg entry inh	Pf growth 96h	Cycloheximide cs
O=c1[nH]c(=S)n(C2CC2)c(O)c1C=NCc1ccc(F)cc1	19.7%	/	-11.9	/	-3.2%	0.8
Cc1ccc2c(c1)c(C)c(C)n2CC(O)CN1CCCCC1C (centres undefined)	/	/	-15.4	/	-17.9%	-5.5
O=C(OCC(=O)N1CCc2ccccc21)c1c2c(nc3ccccc13)CCCC2	8.28µM*	?	62.5*	?	?	33.6*
O=C(COC(=O)c1cccnc1Cl)c1ccc2c(c1)OCCO2	39.2%	-26.1%[46.1 µM]	87.7*	13.5%[46.1 µM]	-22.1%	34.8*
CC(C)NC[C@H](O)COc1cccc2ccccc12	/	1.1%	/	14.6µM*	/	/
CC(=O)O[C@H]1C[C@H](O[C@H]2[C@@H](O)CC(O[C@H]3[C@@H](O)C[C@H](O[C@H]4CC[C@@]5(C)[C@H](CC[C@@H]6[C@@H]5CC[C@]5(C)[C@@H](C7=CC(=O)OC7)CC[C@]65O)C4)O[C@@H]3C)O[C@@H]2C)O[C@H](C)[C@H]1O[C@@H]1O[C@H](CO)[C@@H](O)[C@H](O)[C@H]1O (some centres undefined)	?	/	/	/	4.78µM*	/
O=C(O)c1cc(O)ccc1N=Nc1ccccc1	-7.5%	/	22.3	/	-2.5%	1.4
Cc1cc(OC(C)C(=O)NCC(O)c2ccccc2)c2c(C)cc(=O)oc2c1 (centres undefined)	?	/	19.8	/	?	-1.5
CCCc1cc(=O)oc2cc(C)cc(OC(C)C(=O)NCCN3CCOCC3)c12 (centres undefined)	10.4µM*	25.9%[46.1 µM]	9.6	16.9%[46.1 µM]	9.28µM*	8.5
CCc1ccc(NC(=O)CSc2nc3c(c(=O)[nH]2)CN(Cc2ccc4c(c2)OCO4)CC3)cc1	/	2.0%[46.1 µM]	/	5.7%[46.1 µM]	/	/
CN(C)CCN(CC1CCCN(Cc2ccccc2F)C1)C(=O)Cc1ccccc1F (centres undefined)	?	/	12.4	/	0.0%	3.4
CSCCC(NC(=O)c1ccc(Cl)cc1Cl)C(=O)NCc1ccccn1 (centres undefined)	-2.7%	4.7%	-14.6	?	?	-1.7
CCOC(=O)CNC(=O)N1[C@H](c2cccs2)[C@@H](C)C(=O)[C@@H](C)[C@@H]1c1cccs1	/	18.0%[46.1 µM]	/	2.5%[46.1 µM]	/	/
CC1Cc2ccccc2N1C(=O)COC(=O)c1n[nH]c(=O)c2ccccc12 (centres undefined)	-12.6%	/	/	/	-16.2%	/
NNC(=O)c1ccc(O)cc1O	8.4%	2.0%	75.9*	11.6%	-20.6%	29.6*
CCNS(=O)(=O)c1ccc(CCC(=O)N2CCOCC2)cc1	5.6%	/	/	/	?	-3.3
Cc1ccc(S(=O)(=O)N(C)C)cc1NC(=O)Cn1c(CN2CCOCC2)nc2ccccc2c1=O	14.7µM*	/	-2.2	/	-20.0%	16.5

Assay outcomes from PubChem BioAssay.
